Screening results: PubChem BioAssay, National Center for Advancing Translational Sciences (NCATS)
Rows were chosen to be rich in hits. Some 17% of all compounds tested hit in one or more screens of this group.
HT1080NT lethal = kills 2HG-producing HT-1080-NT fibrosarcoma cells; HT-1080-NT fibrosarcoma viability, CellTiter-Glo ATP luminescence, 48 h; Potency, µM (doses to about 46.1 µM), inactives show at the top dose activity, negative = less viability, usual class: cytotoxic; hit rate 1.6% among 360,000; AID 686970;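 note: NT is the 2HG producing partner of a matched IDH1 knockdown line; 0% = DMSO-treated cells and -100% = media-only wells without cells; nearly all actives have a fitted effect of over 55% in size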
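750 cells/well, RPMI + 5% FBS; 2 h settle, compound pin-transfer, 48 h at 37 degrees C. CellTiter-Glo 10 min RT, luminescence. Normalized to DMSO and media-only wells.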
HepG2 viability = HepG2 cytotoxicity, counter-screen for TGF-b inhibitors | HepG2 CAGA-GFP viability, ATP luminescence, 18 h | hit rate 0.76% among 410,000 | Potency, µM (top dose mostly 46.1 µM), without a hit: at the top dose activity change, negative = cytotoxicity, most hits filed as cytotoxic
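CellTiter-Glo luminescence gave cytotoxicity after 18 hours at 37 degrees C. The cells were HepG2 CAGA-GFP in 1% FBS DMEM, stimulated with 500 pg/mL TGF-beta after compound addition. %Activity was normalised to no-cell wells (complete cell-killing) and DMSO (no toxicity), and curves were fitted and classified.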
TDP1 cell noCPT = qHTS for Inhibitors of human tyrosyl-DNA phosphodiesterase 1 (TDP1): qHTS in cells in absence of CPT; Potency, µM (top dose mostly 46.2 µM), without a hit: at the top dose activity change, negative = growth inhibition, usual class: inhibitors; DT40 Tdp1-/- hTDP1 cells, no CPT, ATP luminescence, 48 h; hit rate 15% among 420,000; AID 686978, 2013; note: % is set by controls: 0 for no effect and ±100 for the full control effect; nearly all actives have a fitted effect of over 55% in size
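Seeded 400 DT40-hTDP1 cells/well (vehicle DMSO, no 20 nM CPT); pinned compounds; ≥48 hr at 37 °C; CellTiter-Glo luminescence as viability measure.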
HT1080 IDH1KD tx = kills HT-1080 cells with IDH1 knockdown; HT-1080 IDH1 knockdown viability, ATP luminescence, 48 h; Potency, µM (top dose mostly 46.1 µM), for inactives: at the highest dose activity, negative = toxicity, usual class: cytotoxic; hit rate 2% among 360,000;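 note: 0% = DMSO wells and -100% = cell-free medium wells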
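Using the IDH1-knockdown HT-1080 line run in the same batch and compound series as the NT line, viability after 48 h at 37 °C was determined by CellTiter-Glo luminescence and expressed as % activity.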
TGFb inhibitor = TGF-b pathway inhibition | HepG2 CAGA-GFP TGF-b/SMAD3 reporter, GFP fluorescence, 18 h; TGF-beta stimulated, 500 pg/mL final | hit rate 1.2% among 410,000 | Potency, µM (highest dose often 46.1 µM), inactives show top-dose activity, negative = inhibition, usual class: inhibitors; note: % is set by controls: 0 for no effect and ±100 for the full control effect; nearly all actives have a fitted effect of over 65% in size
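Inhibition was scored as loss of TGF-beta-induced (500 pg/mL final, 18 hours, 37 degrees C) GFP in HEPG2 cells carrying a CAGA-GFP reporter, in DMEM with 1% FBS. Well GFP was summed per cell; Activity was normalised to unstimulated and stimulated DMSO wells, then concentration-response fitting.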
DT40 TDP1 CPT = DT40-hTDP1 cell growth loss with CPT. Potency, µM (doses to about 46.2 µM), without a hit: at the top dose activity change, negative = growth inhibition, hits mostly inhibitors. chicken DT40 Tdp1-/-;hTDP1 cells + 20 nM CPT, ATP luminescence, 48 h. hit rate 12% among 420,000. AID 686979; note: % is set by controls: 0 for no effect and ±100 for the full control effect; nearly all actives have a fitted effect of over 55% in size
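Cell growth measured by CellTiter-Glo luminescence after a minimum 48 h, 37 C compound exposure with 20 nM CPT in Tdp1-knockout DT40 cells stably expressing hTDP1, seeded 400/well; qHTS titration format.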
Numbers without * were called inactive; ? = inconclusive; · = not tested or not shown; [ ] = another dose, or the depositor's remark. Calls come from the whole dose curve; as a rule, active = well fitted curve in the direction sought with a large enough effect; inconclusive = small, poorly fitted or top-dose-only effect, or another doubt; inactive = no such curve, though single readings can be large; an effect the other way counts as inactive or inconclusive. Potency is the fitted concentration of half-maximal effect.

SMILES	HT1080NT lethal	HepG2 viability	TDP1 cell noCPT	HT1080 IDH1KD tx	TGFb inhibitor	DT40 TDP1 CPT
CCOCC(=O)Nc1nc(-c2ccccc2)c(CC)s1	13%	-24%	?	3%	0%	-26%
O=C(O)c1cccnc1SC1CC(=O)N(CCc2ccccc2)C1=O (configuration not stated)	0%[9.24 µM]	-14%	-1%	16%	8%	-10%
CN(c1ccccc1)c1nc(N)c([N+](=O)[O-])c(N2CCOCC2)n1	-14%	-22%	?	-10%	2%	-6%
CCCn1ncc(CN2CCC(n3nccc3NC(=O)c3ccccc3OC)CC2)c1C	17%	21%	-25%	15%	-5%	?
COc1ccc(CC(=O)NC(C)C2COc3ccccc3O2)cc1OC (configuration not stated)	-1%	-11%	-25%	-2%	-25%	-13%
CCSC1=NC2(CCN(C(=O)NC3CCCCC3)CC2)N=C1c1ccc(OC)cc1	·	-3%	?	·	-18%	?
COC(=O)c1ccc(COC(=O)c2ccc(C)c(S(=O)(=O)N3CCCCC3)c2)cc1	-3%	-9%	?	-3%	-9%	29µM*
Cc1ccc(Nc2nc(CSc3nnc(-c4ccc(F)cc4)n3C)cs2)cc1	1%	-12%	?	3%	?	15µM*
O=C(O)COc1ccccc1/C=N/NC(=O)COc1ccc(-c2ccccc2)cc1	5%	-4%	29µM*	-4%	-6%	3%
O=C(Nc1ccc(N2CCN(CCOc3ccc(Cl)cc3)CC2)c(C(=O)O)c1)c1ccc(F)cc1	·	-2%	-5%	·	-1%	-24%
CSc1ccc(CN(C)Cc2nc3ccccc3c(=O)[nH]2)cc1	-11%	-2%	15µM*	-1%	-8%	?
CC1CC(C)(C)CC2(C1)NC(=O)N(CC(=O)N1CCN(Cc3ccc(C#N)cc3)CC1)C2=O (configuration not stated)	?	1%	5.2µM*	?	0%	8.2µM*
O=C(COc1ccccc1Cl)N1CCN(c2ccc([N+](=O)[O-])c(N3CCOCC3)c2)CC1	-18%	-29%	16µM*	-21%	?	?
CCn1nc(C)c(CNC(=O)c2cc(COc3ccccc3SC)on2)c1C	-10%	0%	?	-9%	-21%	21µM*
CCOC(=O)c1cc(C#N)c(Oc2ccccc2)nc1-c1ccccc1	-11%	-17%	?	-12%	-6%	?
Cc1ccc(N(CC(=O)N2CCN(Cc3ccccc3)CC2)S(C)(=O)=O)cc1C	-3%	-14%	4%	-2%	3%	-5%
CCc1nn2c(=O)c(S(=O)(=O)Nc3ccccc3)c(C)nc2s1	15%	-5%	-21%	11%	20%	-10%
S=c1[nH]nc(-c2cc(-c3ccccc3)n[nH]2)n1/N=C/c1ccccc1	17%	-14%	-12%	1%	-16%	?
CC(C)C[C@H](NC(=O)[C@H](Cc1ccccc1)n1c(=O)[nH]c2ccccc2c1=O)C(=O)N1CCC[C@@H]1C(=O)O	-2%	-23%	-4%	0%	9%	-21%
CCOC(=O)C1CCCN(c2cc(C)nc3cc(-c4ccc(Cl)cc4)nn23)C1 (configuration not stated)	?	-7%	23µM*	-18%	-5%	?
COc1ccc(Br)cc1CSC(=N)N	-15%	-14%	?	-16%	-6%	?
CCOc1ccc(S(=O)(=O)Nc2cc(Cl)ccc2O)cc1	?	-38%	?	23µM*	?	?
COC(=O)c1c(NC(=O)COc2ccc(C)cc2Br)sc2c1CCCC2	·	6%	?	·	-25%	-17%
CC(C)(C)NC(=O)C[C@H]1C[C@H](C(=O)N2CCOCC2)[C@@]2(CCC3CCCC3)c3[nH]c4ccc(Cl)cc4c3CCN2C1=O	?	-28%	16µM*	?	?	?
CN(C)c1cc[n+](CC(=O)Nc2cc(C(F)(F)F)ccc2Cl)cc1	?	2%	8.2µM*	?	1%	16µM*
SMILES	HT1080NT lethal	HepG2 viability	TDP1 cell noCPT	HT1080 IDH1KD tx	TGFb inhibitor	DT40 TDP1 CPT
O=C(O)c1cccnc1SCc1cccc(Br)c1	10%	-13%	-4%	3%	0%	-15%
CN(C)CCC1(C2=CCCC2)CC/C(=C/c2ccc(Cl)cc2)C1=O (configuration not stated)	?	-88%	8.2µM*	?	0%	7.3µM*
COc1cc(-c2ccc(C)cc2)cc2c1OCCN(C(=O)CCn1ccc(C)n1)C2	·	·	?	·	·	0%[9.04 µM]
O=C1C=C(Nc2ccc(F)cc2)c2ccccc2C1=O	?	4.5µM*	9.2µM*	?	4µM*	7.3µM*
O=C(Nc1nnc(C2CC2)s1)C1COc2ccccc2O1 (configuration not stated)	22%	-12%	-2%	14%	-4%	3%
C/C(=N\NC(=O)c1c(Cl)c(C)nn1C)c1cccc(NC(=O)C2CCCC2)c1	-16%	0%	?	-23%	17%	?
COc1ccc(CCNc2ncnc3c2[nH]c2cc(OC)c(OC)cc23)cc1OC	?	2%	6.5µM*	?	?	4.6µM*
Cc1ccc(CN2CCN(CCCn3cnc4c(OCc5ccccc5)ncnc43)CC2)cc1	-4%	-35%	?	-20%	?	23µM*
c1ccc(COc2cccc(-c3cc4nc(NCCOc5ccccc5)ccn4n3)c2)cc1	?	-29%	?	?	?	?
CC1Cc2ccccc2N1C(=O)CSC1=NCCS1 (configuration not stated)	10%	-10%	?	-5%	-17%	10µM*
COc1ccc2cc3c(N)nn(C(=O)Cc4c[nH]c5ccccc45)c3nc2c1	?	-53%	4.1µM*	?	?	10µM*
